Reference: the supplement of paper PMC10849652
Of roughly 7,900 targets only a part is listed; those with a hit were picked by preference. About 0.6% of all pairs of compound and target were hits.

Key:
Assay in all cases: log2 fold change, soluble protein after heating vs DMSO (PISA); higher = thermal stabilisation; K562 cells, 10 uM, 30 min; active = over 0.2 and 3.5 SD of the protein, either way, in both replicates (recomputed)
erlotinib = compound: C#Cc1cccc(Nc2ncnc3cc(OCCOC)c(OCCOC)cc23)c1 [erlotinib]
Summary of the method: (§1)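 K562 cells at 2×10^6 cells/mL were treated for 30 min with 10 μM compound, and aliquots were heated for 3 min over 48°C-58°C before pooling. Extraction used PBS with 0.5% NP-40 at 4°C, and soluble protein was the supernatant after 21,000xg for 90 min, measured by TMTpro 16plex LC-MS/MS with channel sums equalised. Thermal stability values, relative to control samples and from duplicates, are log2 fold changes.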

[1] = compound: C/C(=N\NC(=O)C1=CC(=CC=C1)S(=O)(=O)N2CCOCC2)/C3=C(C=CC(=C3)Cl)O
Summary of the method: as §1

[2] = compound: C1=CC(=C(C=C1Cl)C2=NC3=NC=CN=C3C(=N2)NC4=CC=NC=C4)F
Summary of the method: as §1

[3] = compound: C1=CC(=CC=C1C2=NC3=C(N2)C=C(C=C3)C(=O)N)OC4=CC=C(C=C4)Cl
Summary of the method: as §1

[4] = compound: C1=CC2=C(C=CC(=C2)/C=C\3/C(=O)NC(=NCC4=CC=CS4)S3)N=C1
Summary of the method: as §1

[5] = compound: C1=CC2=NC=CN=C2C=C1/C=C/3\C(=O)NC(=O)S3
Summary of the method: as §1

[6] = compound: C1=CC=C(C=C1)C2=NC(=C(N2)C3=CC=NC=C3)C4=CC(=C(C=C4)Cl)O
Summary of the method: as §1

[7] = compound: C1=CC=C2C(=C1)C3=NNC4=CC=CC(=C43)C2=O
Summary of the method: as §1

[8] = compound: C1CCN(C1)C(=O)NC2=CC=CC(=C2)NC3=NC=C(C(=N3)NCCC4=CN=CN4)Br
Summary of the method: as §1

[9] = compound: C1CN(CCC1(CC2=CC=C(C=C2)Cl)N)C3=NC=NC4=C3C=CN4
Summary of the method: as §1

IRAK-1-4 Inhibitor I = compound: C1COCCN1CCN2C3=CC=CC=C3N=C2NC(=O)C4=CC(=CC=C4)[N+](=O)[O-] [IRAK-1-4 Inhibitor I]
Summary of the method: as §1

ibrutinib = compound: C=CC(=O)N1CCC[C@@H](n2nc(-c3ccc(Oc4ccccc4)cc3)c3c(N)ncnc32)C1 [ibrutinib]
Summary of the method: as §1

[10] = compound: CC(=O)c1cnc2ccc(-c3cc(Cl)c(O)c(Cl)c3)nc2c1N[C@H]1CC[C@H](CN(C)C)CC1
Summary of the method: as §1

ralimetinib = compound: CC(C)(C)Cn1c(N)nc2ccc(-c3[nH]c(C(C)(C)C)nc3-c3ccc(F)cc3)nc21 [ralimetinib]
Summary of the method: as §1

[11] = compound: CC(C)(O)CC(=O)NCCn1ccc2ncnc(Nc3ccc(Oc4cccc(C(F)(F)F)c4)c(Cl)c3)c21
Summary of the method: as §1

[12] = compound: CC(C)C1=C2N=C(C=C(N2N=C1)NCC3=CC=CC=C3)NCCCCCCN
Summary of the method: as §1

[13] = compound: CC(C)C[C@@H](C=O)NC(=O)[C@H](CC(C)C)NC(=O)[C@H](CC(C)C)NC(=O)OCc1ccccc1
Summary of the method: as §1

pinometostat = compound: CC(C)N(C[C@H]1O[C@@H](n2cnc3c(N)ncnc32)[C@H](O)[C@@H]1O)[C@H]1C[C@@H](CCc2nc3cc(C(C)(C)C)ccc3[nH]2)C1 [pinometostat]
Summary of the method: as §1

[14] = compound: CC1=C(C(CC(=O)N1)C2=CC=C(C=C2)C(F)(F)F)C(=O)NC3=C(C=C4C(=C3)C=NN4)F
Summary of the method: as §1

[15] = compound: CC1=C(C2=C(C=C1)C(=O)C3=CC=CC=C3N2CCCN)C
Summary of the method: as §1

Measured: log2 fold change

DHRS7B (UniProt Q6IAN0)
Sequence of UniProt Q6IAN0 (Q6IAN0 whole entry, looked up): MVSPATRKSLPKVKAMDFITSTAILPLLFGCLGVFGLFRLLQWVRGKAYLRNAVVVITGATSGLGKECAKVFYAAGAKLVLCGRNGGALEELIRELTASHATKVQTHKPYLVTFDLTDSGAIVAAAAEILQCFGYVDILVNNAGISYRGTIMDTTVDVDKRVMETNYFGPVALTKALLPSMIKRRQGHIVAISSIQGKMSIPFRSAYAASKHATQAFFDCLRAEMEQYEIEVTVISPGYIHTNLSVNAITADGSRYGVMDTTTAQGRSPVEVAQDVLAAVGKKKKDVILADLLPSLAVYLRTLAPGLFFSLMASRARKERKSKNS
inactive: erlotinib -0.039 | [1] 0.07 | [2] 0.011 | [3] 0.009 | [4] 0.027 | [5] 0.012 | [6] 0.144 | [7] 0.034 | [8] -0.037 | [9] 0.058 | IRAK-1-4 Inhibitor I 0.027 | ibrutinib -0.017 | [10] -0.063 | ralimetinib 0.23 | [11] 0.055 | [12] 0.115 | [13] -0.113 | pinometostat -0.055 | [14] -0.049 | [15] -0.003

DTYMK (UniProt P23919)
Sequence of UniProt P23919 (P23919 whole entry, looked up): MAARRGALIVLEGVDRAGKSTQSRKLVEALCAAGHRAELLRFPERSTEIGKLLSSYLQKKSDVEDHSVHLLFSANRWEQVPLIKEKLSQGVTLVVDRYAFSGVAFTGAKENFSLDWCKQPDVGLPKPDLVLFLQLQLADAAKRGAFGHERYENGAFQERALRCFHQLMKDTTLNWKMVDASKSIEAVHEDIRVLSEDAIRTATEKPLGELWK
inactive: erlotinib -0.007 | [1] 0.025 | [2] 0.013 | [3] 0.04 | [4] -0.027 | [5] 0.044 | [6] -0.017 | [7] 0.095 | [8] 0.015 | [9] 0.016 | IRAK-1-4 Inhibitor I 0.076 | ibrutinib -0.003 | [10] -0.02 | ralimetinib -0.056 | [11] -0.178 | [12] -0.029 | [13] -0.013 | pinometostat 0.039 | [14] -0.01 | [15] 0.084

EXOC7 (UniProt Q9UPT5)
Sequence of UniProt Q9UPT5 (Q9UPT5 whole entry, looked up): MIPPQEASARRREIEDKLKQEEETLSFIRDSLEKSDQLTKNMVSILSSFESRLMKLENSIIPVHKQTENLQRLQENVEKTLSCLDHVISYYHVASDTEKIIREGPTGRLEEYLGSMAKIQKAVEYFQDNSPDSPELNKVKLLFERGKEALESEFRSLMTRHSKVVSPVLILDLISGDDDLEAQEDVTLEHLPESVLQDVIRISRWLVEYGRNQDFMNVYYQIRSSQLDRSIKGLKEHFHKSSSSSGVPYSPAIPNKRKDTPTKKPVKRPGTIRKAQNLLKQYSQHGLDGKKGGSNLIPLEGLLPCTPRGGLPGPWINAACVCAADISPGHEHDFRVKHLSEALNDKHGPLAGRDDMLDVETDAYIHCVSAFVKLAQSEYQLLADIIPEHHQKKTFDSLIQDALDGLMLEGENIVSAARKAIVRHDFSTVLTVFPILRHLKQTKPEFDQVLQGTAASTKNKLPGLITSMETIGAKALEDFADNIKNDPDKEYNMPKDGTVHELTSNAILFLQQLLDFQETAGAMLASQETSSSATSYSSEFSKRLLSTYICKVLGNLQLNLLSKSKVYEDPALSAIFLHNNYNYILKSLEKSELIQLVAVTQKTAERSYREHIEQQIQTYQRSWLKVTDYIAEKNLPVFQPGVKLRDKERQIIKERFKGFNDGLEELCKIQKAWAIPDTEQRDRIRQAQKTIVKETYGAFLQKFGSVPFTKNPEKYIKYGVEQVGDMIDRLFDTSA
inactive: erlotinib 0.032 | [1] 0.074 | [2] 0.001 | [3] -0.042 | [4] 0.048 | [5] 0.016 | [6] 0.011 | [7] -0.016 | [8] -0.023 | [9] -0.014 | IRAK-1-4 Inhibitor I -0.047 | ibrutinib -0.029 | [10] 0.002 | ralimetinib 0.049 | [11] -0.109 | [12] -0.276 | [13] 0.044 | pinometostat 0.043 | [14] 0.041 | [15] 0.045

EED, A0A5F9ZI63
inactive: erlotinib 0.056 | [1] 0.049 | [2] -0.04 | [3] 0.028 | [4] -0.1 | [5] 0.05 | [6] -0.036 | [7] -0.033 | [8] 0.032 | [9] 0.012 | IRAK-1-4 Inhibitor I -0.032 | ibrutinib -0.012 | [10] -0.041 | ralimetinib 0.042 | [11] 0.053 | [12] 0.05 | [13] 0.03 | pinometostat 0.052 | [14] -0.001 | [15] 0.145
